In all, about 33,000 sequences were measured (“E-score (-0.5 to 0.5)”: median about -0.054, highest 2% from about 0.35 on). This excerpt belongs to a sample that is enriched for the highest values.
Molecular target: T1, Stb5 (UniProt P38699)
T1 sequence: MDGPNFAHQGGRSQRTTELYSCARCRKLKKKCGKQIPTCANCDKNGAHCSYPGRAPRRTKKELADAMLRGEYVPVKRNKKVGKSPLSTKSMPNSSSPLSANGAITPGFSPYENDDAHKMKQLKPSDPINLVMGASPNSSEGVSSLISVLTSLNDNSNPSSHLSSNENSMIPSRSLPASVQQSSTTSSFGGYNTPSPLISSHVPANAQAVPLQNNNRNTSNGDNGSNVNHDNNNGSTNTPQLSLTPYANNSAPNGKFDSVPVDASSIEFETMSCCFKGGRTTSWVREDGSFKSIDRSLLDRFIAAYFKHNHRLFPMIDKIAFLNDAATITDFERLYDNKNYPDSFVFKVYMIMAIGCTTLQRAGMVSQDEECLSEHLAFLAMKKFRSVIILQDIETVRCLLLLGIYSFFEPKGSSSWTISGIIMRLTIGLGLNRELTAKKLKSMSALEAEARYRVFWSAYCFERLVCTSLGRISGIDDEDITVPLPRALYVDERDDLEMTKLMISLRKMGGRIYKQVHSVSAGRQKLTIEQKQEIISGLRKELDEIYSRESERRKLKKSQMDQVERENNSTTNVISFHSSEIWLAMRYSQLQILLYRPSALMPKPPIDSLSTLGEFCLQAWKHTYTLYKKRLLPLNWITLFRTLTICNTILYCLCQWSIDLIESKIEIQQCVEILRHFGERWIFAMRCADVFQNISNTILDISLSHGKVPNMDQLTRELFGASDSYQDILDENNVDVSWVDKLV
Assay: PBM E-score (8-mer binding enrichment) (E-score (-0.5 to 0.5)); higher = stronger / more preferred TF binding
Conditions: protein concentration: 200 nM; construct: GST-full length
Experimental: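 Universal 'all 10-mer' protein binding microarrays (Agilent AMADID 015681) probed with GST-tagged S. cerevisiae TFs (full-length or DBD) made by in vitro transcription/translation (PURExpress), about 100-200 nM. Bound TF was detected with fluorescent anti-GST. Each ungapped 8-mer (which stands for itself and its reverse complement) is scored by the PBM enrichment score (E-score), a modified Wilcoxon-Mann-Whitney statistic from -0.5 to +0.5, computed with the Universal PBM Analysis Suite. Scale: above 0.35 generally sequence-specific binding.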

Row | Sequence | PBM E-score
1 | TAACCCGA | 0.225
2 | CATGCCGC | 0.312
3 | ACCCCAAA | -0.179
4 | GCAGACTA | -0.158
5 | ATCGGGCC | 0.297
6 | ACACCGTA | 0.346
7 | AGTTCCGG | 0.333
8 | CGGGGGTA | 0.451
9 | ATTAAGAA | 0.0289
10 | GGAATAAC | 0.177
11 | CCGACCCA | 0.369
12 | CGCCGATC | 0.363
13 | AAAGACCG | 0.448
14 | ACGTCATC | -0.115
15 | TAATAAGA | 0.0281
16 | AATCCCGA | 0.394
17 | ACTATTCA | -0.084
18 | ATTCCGTG | 0.00715
19 | GAGCGGGA | 0.249
20 | CGTCCGCC | 0.338
21 | GGGGTTAC | 0.397
22 | GGGCTTAA | 0.391
23 | CACGCCGC | 0.293
24 | GAGCAAGC | -0.168
25 | AAGGTCCA | -0.171

Row | Sequence | PBM E-score
26 | AAATTGAC | 0.0873
27 | ATACACCA | -0.0712
28 | ATGCTAAC | -0.0894
29 | GTTAACCA | -0.181
30 | AAGTTGGT | -0.133
31 | CCAGGAGG | -0.238
32 | ACGGTTGA | -0.165
33 | ATAATGCC | 0.386
34 | ACCGGACC | 0.354
35 | ACCCCGTA | 0.301
36 | GGGTGCCA | -0.012
37 | GCGCCGCA | 0.268
38 | CTTGACTA | -0.193
39 | GACCGCTC | 0.267
40 | CGCTGGGC | 0.106
41 | AGGTCCGA | 0.412
42 | AAACCGAA | -0.0132
43 | ATCAAGGA | -0.12
44 | AAAACACC | 0.353
45 | GCACGTGA | -0.337
46 | CCGATCGA | 0.285
47 | GGAGTTAC | 0.365
48 | CGCAGACA | -0.0673
49 | CCCCGACC | 0.355
50 | AGGCTATA | 0.0655

Row | Sequence | PBM E-score
51 | CGAGTGTC | -0.0644
52 | ATCCCGGG | 0.299
53 | ACGGAGCG | 0.299
54 | AAAGCCGT | 0.324
55 | GAGTTTAC | 0.115
56 | CGAGTTTA | 0.179
57 | ACCCTCCG | 0.134
58 | ACGGTACT | 0.389
59 | GGTCGGTA | 0.319
60 | GGGTGTCA | -0.073
61 | CTTCGAGC | -0.0166
62 | AATATCCC | 0.291
63 | CGGGCATA | 0.419
64 | AACTGCGT | -0.00018
65 | CGCCGGAA | 0.168
66 | AACCGGAG | 0.302
67 | GCGGGCAA | 0.171
68 | ATTAGTCC | 0.248
69 | GGTTGTAA | 0.0915
70 | CCGCCGGA | 0.309
71 | CCGTCGGA | 0.37
72 | CCTATGCA | -0.158
73 | ATCTGGTC | -0.153
74 | AACCGCTA | 0.0216
75 | GAGCGGCC | 0.293

Row | Sequence | PBM E-score
76 | AATGCCGC | 0.448
77 | CGGATATA | 0.443
78 | CGGGAGGC | -0.136
79 | ACACTTAA | -0.117
80 | CCCTCAAC | -0.125
81 | ACCGTCGC | 0.332
82 | ATACCGCC | 0.434
83 | AAACCTCT | 0.015
84 | CGGCAATC | 0.185
85 | CGGTAACC | 0.165
86 | TCACCGCA | 0.305
87 | CCCCCGAA | 0.213
88 | CAATAGCC | 0.0314
89 | CCACCGGG | 0.26
90 | GTGAAGCA | -0.165
91 | AAACAGAC | -0.131
92 | ATAGCCCA | -0.245
93 | CCAGACGG | 0.179
94 | AGATCAAG | -0.211
95 | ACTCATAT | -0.0119
96 | CTATCCCC | 0.276
97 | GTGGGTTA | -0.0789
98 | TACTTTGA | -0.207
99 | ACCCGCCG | 0.318
100 | GGGCTAAC | -0.0393

Row | Sequence | PBM E-score
101 | AAAATATT | 0.114
102 | CAGCGGCG | 0.326
103 | CGACACCG | 0.371
104 | CTATCTCC | 0.235
105 | GCTCCGCC | 0.347
106 | AAACCGTG | -0.0899
107 | CCGACCGC | 0.284
108 | AGCGGTAC | 0.347
109 | CCCGGGGC | 0.258
110 | AAATGCCC | 0.0775
111 | ATGCGGGC | 0.087
112 | GGCCTAGA | -0.147
113 | ATCCGACC | 0.262
114 | CGGAACTA | 0.44
115 | CAGAGTAC | -0.0917
116 | AGCTCCGC | 0.406
117 | AAGCCTCT | -0.318
118 | CGAAAGAG | -0.0144
119 | AGAGTTAA | -0.131
120 | AACCCTCC | -0.0222
121 | GCTAGTCC | 0.0729
122 | ACTCGGGG | 0.185
123 | ACGGGGCA | 0.159
124 | GCTCGGCA | 0.122
125 | CCCATGCC | 0.0152

Row | Sequence | PBM E-score
126 | AGTTCCGC | 0.361
127 | AAACCCCG | 0.476
128 | CATGACCA | -0.378
129 | AGACCGAC | 0.385
130 | GATGCCGC | 0.349
131 | AGGTTCTA | 0.0114
132 | CACTGCTC | -0.117
133 | ACAGTGAA | -0.147
134 | ATGCCGGG | 0.287
135 | AATCACTA | -0.155
136 | CTAAGGCA | -0.101
137 | AGATTCAA | -0.16
138 | AAGCCGCG | 0.287
139 | GGATTGAC | -0.0821
140 | CGGAAGTA | 0.352
141 | CGCGGAGA | 0.287
142 | ATAACCCA | -0.157
143 | CGGAGCTA | 0.446
144 | CCAAGCAA | -0.148
145 | CGGTTGTA | 0.309
146 | CTCGCCGA | -0.0352
147 | CGGTCCAA | 0.186
148 | CACGGTGC | 0.306
149 | CCTCCGTC | 0.195
150 | ATGAAAGG | 0.0036

Row | Sequence | PBM E-score
151 | GCGGTGAA | 0.345
152 | GTCTTAAA | 0.179
153 | GACCCGAC | 0.295
154 | AATTGGCG | 0.063
155 | CTTCGGGA | 0.131
156 | GCTATTGA | 0.168
157 | ATGCCGCC | 0.423
158 | CCCAGGAA | -0.286
159 | AGAGATAT | -0.194
160 | AACCCGCG | 0.231
161 | AGGGGTTC | -0.15
162 | ATACCGAC | 0.398
163 | AGACCCGG | 0.341
164 | CGGCACCG | 0.342
165 | CAGCTGGG | -0.0897
166 | CAGTTGCC | -0.0751
167 | GGGATGAA | 0.0485
168 | CAGCGGAG | 0.352
169 | ACCACCAG | -0.148
170 | ACCTTACA | -0.0752
171 | ACCCCGGG | 0.392
172 | AACCACCA | -0.124

Source: the supplement of paper PMC3334620
